Bioassay records deposited in PubChem BioAssay by National Center for Advancing Translational Sciences (NCATS).
Sfp inh = inhibitors of Bacillus subtilis Sfp phosphopantetheinyl transferase | Biochemical Sfp PPTase activity, qHTS | Potency, µM, without a hit: largest response in the series, negative = inhibition, hits mostly inhibitors | Q9F4F7 | hit rate 3.5% among 310,000;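 also: the enzyme is Sfp with the accession as filed and its product quenches rhodamine fluorescence; 0% = enzyme reaction without inhibitor and -100% = no enzyme wells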
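With Hepes-Na pH 7.6 buffer containing 10 mM MgCl2, Sfp (15 nM) modified BHQ-2-YbbR (12.5 uM) using rhodamine-CoA (5 uM). Two reads 30 minutes apart at 525/598 nm yielded each well's rate.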
BAZ2B inh = blocks human BAZ2B. hit rate 4.4% among 360,000. Potency, µM (series often up to 114 µM), for the others: at the highest dose activity change, negative = inhibition, hits mostly inhibitors. AID 504333. AlphaScreen BAZ2B-H3K14Ac peptide displacement; also: % is scaled to controls: 0 for no effect and ±100 for the full control effect; nearly all actives have a fitted effect of over 60% in size
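Protein-peptide AlphaScreen: BAZ2B 50 nM, b-H3K14Ac 50 nM, 1x PBS pH 7.4 + 0.01% Tween-20. Preincubation 30 min RT; cpd 30 min RT (top 110 uM); beads 20 min RT, light-protected.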
G9a inh = G9a (human) methyltransferase inhibition; Q96KQ7; G9a H3K9 monomethylation, AlphaScreen, 2 h; Potency, µM (highest dose often 102 µM), for the others: at the highest dose activity, negative = inhibition, usual class: inhibitors; hit rate 8.8% among 350,000; AID 504332; also: % is scaled to controls: 0 for no effect and ±100 for the full control effect; nearly all actives have a fitted effect of over 75% in size
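Quantitative HTS format: methyltransferase activity on a biotin-tagged H3K9 peptide is measured by AlphaScreen, using a rabbit anti-monomethyl-H3K9 antibody with streptavidin donor and anti-IgG acceptor beads. Final levels are 20 nM enzyme, 500 nM peptide, 20 uM SAM; 2 h RT.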
HP1b binding inh = inhibitors of HP1-beta chromodomain binding to methylated histone tails; AlphaScreen HP1-beta / biotin-H3K9me3 peptide binding; Potency, µM (series often up to 114 µM), for inactives: at the highest dose activity change, negative = inhibition, actives largely listed as inhibitors; hit rate 0.56% among 390,000; AID 540317; also: nearly all actives have a fitted effect of over 70% in size
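AlphaScreen: HP1-beta (50 nM) preformed 30 min with biotin-H3(1-18)K9me3 peptide (50 nM) in PBS pH 7.4, 0.01% Tween-20. Compound added for 30 min at RT, then streptavidin donor/nickel chelate acceptor beads (10 ug/mL) for 30 min.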
L3MBTL1 inh = blocks human L3MBTL1; Q9Y468; AlphaScreen L3MBTL1–H3K9me1 peptide binding; Potency, µM (titrated, usually from 57.1 µM), without a hit: at the highest dose activity, negative = inhibition, usual class: inhibitors; hit rate 0.66% among 230,000; AID 485360; also: % is scaled to controls: 0 for no effect and ±100 for the full control effect; nearly all actives have a fitted effect of over 60% in size
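First, the protein-peptide complex forms for 30 min at room temperature (L3MBTL1 50 nM, biotinylated H3K9me1 peptide 75 nM). Next, compounds are pin-transferred and incubated 30 min. Finally, AlphaScreen beads are added and read after 30 min.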
JMJD2A Tudor inh = JMJD2A Tudor domain (human) inhibition; O75164; AID 504339; Potency, µM (doses to about 114 µM), for the others: at the top dose activity change, negative = inhibition, most hits filed as inhibitors; AlphaScreen JMJD2A-Tudor / H3K4me3 peptide binding; hit rate 4.4% among 390,000; also: % is scaled to controls: 0 for no effect and ±100 for the full control effect; nearly all actives have a fitted effect of over 50% in size
* = called active by the depositor; ? = inconclusive; · = no result given; [ ] = dose if it differs, or a comment. A selection: hits, their analogues and other compounds. The true share with any hit is near 12%. Calls follow the shape of the dose curve; as a rule, active = well fitted curve in the direction sought with a large enough effect; inconclusive = small, poorly fitted or top-dose-only effect, or another doubt; inactive = no such curve, though single readings can be large; an effect the other way counts as inactive or inconclusive. Potency is read from the fitted curve at half-maximal effect.

SMILES	Sfp inh	BAZ2B inh	G9a inh	HP1b binding inh	L3MBTL1 inh	JMJD2A Tudor inh
CCOC(=O)c1cc(-c2ccccc2)n(-c2cccc(C(=O)N(C)c3ccc(C)cc3)c2)c1C	·	?	15.8µM*	-9.7%	·	?
COc1cc(NC(=O)Cn2c(C)cc(C)c(C#N)c2=O)cc(OC)c1	·	-11.1%	12.9%[59 µM]	-6.9%	·	-20.5%
O=C(CSc1nnc(-c2ccc(F)cc2)o1)N1CCCc2ccccc21	·	-7.5%	10µM*	5.4%	·	-4.8%
CC(=O)c1cccc(Nc2nc(-c3sc(N)nc3C)cs2)c1	-6.6%	35.5µM*	79.4µM*	?	-0.9%	?
Cc1cccc(C)c1Nc1nnc(SCc2nc3ccccc3s2)s1	?	-0.6%	8.91µM*	20.3%	-0.3%	-29.1%
CCN(CC)C(=O)CSc1nc2c(sc(=S)n2-c2ccccc2)c(=O)n1Cc1ccco1	39.8µM*	56.2µM*	39.8µM*	-31.2%	·	-27.6%
COc1ccc(CCNC(=O)CN(c2ccc(C)cc2)S(=O)(=O)c2ccc(OC)cc2)cc1	·	4.3%	-3.4%[59 µM]	9.0%	·	-18.0%
Cc1cc(NC(=O)CCC(=O)N(Cc2ccco2)C2(C(=O)NC3CCCC3)CCCCC2)no1	-10.6%	2.1%	-4.1%	-8.3%	·	89.1µM*
Cc1cccc(-n2cc[nH]c2=S)c1C	-18.7%	-5.8%	1.78µM*	34.9%	14.7%	39.8µM*
Cc1cccc(C)c1OCC(=O)N/N=C/c1cc2c(cc1[N+](=O)[O-])OCO2	-9.6%	-18.5%	?	18.5%	·	-30.8%
CC1(c2ccccc2)NC(=O)N(CC(=O)NNC(=O)c2ccccc2)C1=O (stereo not given)	9.1%	-16.2%	-0.1%	22.3%	·	-3.5%
Cc1ccc(OCC(=O)N/N=C/c2cccn2C)cc1C	-21.7%	-32.6%	-13.1%	2.1%	-5.0%	?
CC1CCN(c2nn3c(=O)c(C(=O)NCCc4ccccc4)cnc3s2)CC1	·	2.5%	4.9%[59 µM]	21.0%	·	0.6%
COc1cc(OC)c(NC(=O)CCn2cccn2)cc1Cl	·	1.4%	2.4%[59 µM]	42.8%	·	-4.7%
CSc1ccc(NC(=O)c2cccnc2)cc1C#N	16.0%	-14.7%	50.1µM*	26.9%	2.3%	0.0%
CCOC(=O)c1sc(=S)n(-c2ccccc2)c1C	5.2%	-18.5%	?	-10.8%	-2.9%	-1.4%
Cc1ccn2c(Nc3ccc4c(c3)OCO4)c(-c3ccc(Cl)cc3)nc2c1	·	·	2.82µM*	-8.8%	·	-32.7%
S=c1[nH]cc(-c2ccccc2)n1-c1cccc(Cl)c1	-8.8%	-32.7%	1.12µM*	19.1%	-13.9%	56.2µM*
N#Cc1c(NC(=O)c2cnn3cccnc23)sc2c1CCCC2	44.7µM*	-15.6%	39.8µM*	-4.9%	-6.4%	-6.9%
CN(CC(=O)Nc1ccc2c(c1)CCC2)CC(=O)Nc1ccccc1Br	6.6%	11.9%	6.7%	20.8%	·	14.1µM*
O=C(O)c1cccc(Nc2ccncc2[N+](=O)[O-])c1	-5.9%	-18.0%	2.7%	29.1%	·	20µM*
Cc1ccc(C(NC(=O)N2CC(C)OC(C)C2)C(Cl)Cl)cc1F (stereo not given)	6.7%	34.0%	79.4µM*	43.1%	21.5%	-7.9%
CC(=O)Nc1sc2c(c1C#N)CCN(Cc1ccccc1)C2	-14.2%	-7.3%	·	38.4%	25.7%	-23.6%
CCOc1cc(/C=C2/C(=O)ON=C2C)ccc1OCc1ccc(F)cc1	50.1µM*	-24.2%	?	10.0%	8.8%	5.0%
Cc1ccc(/C=C/c2onc(C)c2S(=O)(=O)N2CCC(C(=O)NCc3ccc(N(C)C)cc3)CC2)cc1	·	-2.1%	-3.8%[59 µM]	22.4%[57 µM]	·	-6.4%
CCOc1cc(C(=O)NCc2ccc(C)cc2)ccc1OCC(=O)N1CCOCC1	11.3%	·	9.5%	11.6%	2.2%	2.1%
CCc1ccc(NC(=O)c2cc(CN3CCOCC3)on2)cc1	·	-0.9%	6.1%[59 µM]	48.0%	·	-6.7%
